Source: PubChem
Many of the other results were omitted from the sample, so hits are more common in it than they were.
Methyltransferases = Primary Screen for Target Class Profiling of Small Molecule Inhibitors of Methyltransferases. 25,000 compounds, 3.9% hits. purified enzyme, MTase-Glo SAH luminescence; active compounds read low. calls only at 40 µM. AID 1745853, 2022; call rule not given here
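Each enzyme was reacted with SAM and its substrate, with compounds tested once at 40 uM; SAH formed was read by MTase-Glo luminescence.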
MTase-Glo counter = Counterscreen for Target Class Profiling of Small Molecule Inhibitors of Methyltransferases. shares compounds with Methyltransferases. MTase-Glo coupled enzymes, SAH conversion luminescence, no MTase. Potency, µM (titrated, usually from 57.3 µM), for inactives: at the highest dose activity change, negative = inhibition, usual class: inhibitors. 180 compounds, 6% hits. AID 1745851, 2022; active = well fitted inhibition curve with a large enough effect; inconclusive = small, poorly fitted or top-dose-only effect; note: potency is the fitted concentration of half-maximal effect
The depositor's hits bear a star; i = inactive; ? = inconclusive; + = active, no number; [ ] = dose if it differs, or a comment. % is set by controls: 0 for no effect and ±100 for the full control effect.

SMILES	Methyltransferases	others
CCCC1=Nc2cc(C(=O)NCCCN3CCCCC3CC)ccc2Sc2ccc(C)cc21 (stereo not drawn)	+	MTase-Glo counter=-0.9%
O=C(CCc1nnc2n(Cc3ccc(F)cc3)c(=O)c3ccccc3n12)NC1CCCCC1	i
COc1ccc(OC)c(S(=O)(=O)N2CCN(S(=O)(=O)c3cc(OC)ccc3OC)CC2)c1	i
COc1cccc(C(=O)NCC2CCCN(Cc3ccccn3)C2)c1OC (stereo not drawn)	i
CCCn1c(=O)c2ccc(Cl)cc2n2c(=O)n(CC(=O)Nc3ccccc3OC)nc12	i
Cc1cnc(CCNC(=O)c2cccs2)n1C1CCC1	+	MTase-Glo counter=3.2%
COc1ccccc1NC(=O)CSc1nnc2n(CCC(C)C)c(=O)c3ccccc3n12	i
COc1cccc(C(=O)N2CCCC(COc3ccccc3C(=O)N3CCOCC3)C2)c1 (stereo not drawn)	i
CCC1Oc2ccc(NC(=O)Cc3ccc(OC)cc3)cc2CN(Cc2ccc3c(c2)OCO3)C1=O (stereo not drawn)	i
CCCN1CCN(C(=O)c2cc3n(n2)CC(C)(C(=O)NC2CCCC2)N(C)C3=O)CC1 (stereo not drawn)	i
CC(C)n1c(=O)sc2cc(NS(=O)(=O)c3ccc4c(c3)n(C)c(=O)n4C)ccc21	i
O=C(Nc1ccc(Oc2cccnc2)cc1)C1CCN(CCCc2ccccc2)CC1	i
CCN(CC)c1cc(CCC(=O)N2CCN(c3cccc(OC)c3)CC2)ccn1	+	MTase-Glo counter=-2.7%
CCNc1nccc(N2CCC(CC(=O)N3CCN(c4ccccc4F)CC3)CC2)n1	+	MTase-Glo counter=2.9%
CCn1cc(CN2CCN(C(=O)CCc3ccccc3)CC2)ccc1=O	i
COc1cccc([S+](=O)([O-])N2CC(N3CCc4ccccc43)C2)c1	i
CCn1c(=O)n(CC)c2cc(S(=O)(=O)Nc3ccc(F)cc3)ccc21	i
COc1ccccc1NC(=O)CSc1nnc2n(CC(C)C)c(=O)c3ccc(Cl)cc3n12	i
COc1ccc(-c2cnc3n[nH]c(-c4ccccc4C)c3n2)cn1	i
COCc1nc2nc(-c3ccccc3)c(-c3ccc(O)c(F)c3)cc2n1C	+	MTase-Glo counter=-5.8%[85.7 µM]
CCn1cc(CN2CCN(C(=O)c3cccs3)CC2)ccc1=O	+	MTase-Glo counter=-2.8%
COc1ccc(CN2C[C@@H](CO)[C@H](c3ccncc3)C2)c(OC)c1	+	MTase-Glo counter=3.8%
COC(=O)c1cc2n(n1)CC(C)(C(=O)NC1CCCC1)N(c1ccc(F)cc1C)C2=O (stereo not drawn)	i
CCC(C)NC(=O)c1ccc2c(=O)n(C)c3nnc(SCc4ccccc4Cl)n3c2c1 (stereo not drawn)	i
O=C(Cn1nc2n(Cc3ccc(F)cc3)c(=O)c3ccccc3n2c1=O)Nc1ccc2c(c1)OCO2	i
SMILES	Methyltransferases	others
CCOc1ccc(N2C(=O)c3cc(-c4ccccc4)nn3CC2(C)C(=O)NCCCOC)cc1 (stereo not drawn)	i
CCc1cc2c(cc3n2CC(C)(C(=O)NC2CCC(C)CC2)N(CCCOC)C3=O)s1 (stereo not drawn)	i
Cc1ccc(C)c(CNC(=O)c2ncn3c2C(=O)N(C2CC2)C(C)(C(=O)NCc2ccc(F)cc2)C3)c1 (stereo not drawn)	i
Cc1ccc(-c2ccc(N)nc2)c2cccnc12	+	MTase-Glo counter=-6.0%
COC(=O)c1cc2n(n1)CC(C)(C(=O)NC1CCCCC1)N(c1cccc(Cl)c1C)C2=O (stereo not drawn)	i
CCNc1ncnc2sc3c(c12)CCN(C(=O)COC)C3	i
COc1cccc(CN2C(=O)c3cc4ccccc4n3CC2(C)C(=O)NCCCOC(C)C)c1OC (stereo not drawn)	i
CC(C)c1ccc(CC(=O)N2CCCc3ncc(C(=O)NCCc4c[nH]c5ccccc45)cc32)cc1	i
O=c1[nH]c2ccc(S(=O)(=O)Nc3cccc(F)c3)cc2[nH]1	i
CSc1ccc(CCNC(=O)Cn2ccc3cc(S(=O)(=O)N4CCCC4)ccc32)cc1	i
Cc1ccc(NS(=O)(=O)c2ccc3c(c2)NC(=O)CC(=O)N3)c(C)c1	i
Cc1cnc(C2CCOCC2)n1C1CCCN(S(=O)(=O)c2ccccc2)C1 (stereo not drawn)	i
CCN(CCc1nc2ccc(C)cc2[nH]1)C(=O)c1ccccc1C1CCNC1 (stereo not drawn)	+	MTase-Glo counter=1.6%
CCOC(=O)c1ccc(N2C(=O)Cn3cccc3C2C(=O)NC2CCCCC2C)cc1 (stereo not drawn)	i
COc1ccccc1NC(=O)CSc1nnc2n(Cc3ccccc3)c(=O)c3ccccc3n12	i
CCCC1c2ccc(C)n2CCN1C(=O)Nc1cc(Cl)c(OC)cc1OC (stereo not drawn)	i
O=C(c1ccncc1)N1CCCC(CN2CCCC2)CC1 (stereo not drawn)	i
CN1CCN(c2ncnc3sc4c(c23)CCNC4)CC1	+	MTase-Glo counter=15.2µM*
O=C(O)c1ccc(CC2CCN(Cc3ccccn3)C2)cc1 (stereo not drawn)	i
Cc1cc(C)c(CNC(=O)c2cc(-c3cnn(C)c3C)cc3c2OCCN3C)c(=O)[nH]1	+	MTase-Glo counter=-5.6%[85.7 µM]
COc1ccccc1CNC(=O)C1c2c(n(C)c3ccccc23)SCC(=O)N1c1ccc(C)c(C)c1 (stereo not drawn)	i
CCOC(=O)c1cc2n(n1)CC(C)(C(=O)NC1CCC(C)CC1)N(c1cccc(C)c1C)C2=O (stereo not drawn)	i
O=C(Cn1nc2c(cc1=O)CCCCC2)Nc1nnc(C2CCCO2)s1 (stereo not drawn)	i
C[S+](=O)([O-])N1CCC(Cn2ccc3c(N4CCOCC4)nc(-c4cccc5[nH]ncc45)cc32)CC1	+	MTase-Glo counter=3.8%
CC(=O)Nc1ccc(NC(=O)c2cccc(CN3CCCC(C#N)C3)c2)cc1 (stereo not drawn)	i
SMILES	Methyltransferases	others
Cc1ccc(Cn2c(=O)c3ccccc3n3c(-c4ccc(Cl)cc4)nnc23)cc1	i
COc1cccc(C(=O)NCCN2CCN(c3ccc(Cl)cc3)CC2)c1	i
CCOC(=O)c1cc2n(n1)CC(C)(C(=O)NC1CCCCC1)N(c1ccc(F)cc1)C2=O (stereo not drawn)	i
CCCNc1cc(N2CCC(CCC(=O)NCCN3CCCCCC3)CC2)ncn1	+	MTase-Glo counter=1.0%
CCCCN1C(=O)c2cc(C(=O)Nc3c(C)cc(C)cc3C)nn2CC1(C)C(=O)NC1CCCC1 (stereo not drawn)	i
CCCN1C(=O)c2c(C(=O)OC)ncn2CC1(C)C(=O)NCc1ccccc1 (stereo not drawn)	i
COc1ccc(C(=O)NCCc2ncc(C)n2C2CC2)cn1	i
COC(=O)c1cc2n(n1)CC(C)(C(=O)NC1CCCCC1)N(c1ccc(C)cc1)C2=O (stereo not drawn)	i
CC(C)NC(=O)NC1CC2(CCN(C(=O)Cc3ccc(O)cc3)CC2)c2ccccc21 (stereo not drawn)	i
CCOc1ccc(CN2C(=O)c3cc(C4CC4)nn3CC2(C)C(=O)NC2CCCCCC2)cc1 (stereo not drawn)	i
O=C(N[C@H](C1CCNCC1)C1CC(O)C1)c1ccc2nccnc2c1 (stereo partly drawn)	+	MTase-Glo counter=3.4%
COc1ccc(N2CCN(C(=O)CCCc3nnc4n5nc(C)nc5c5ccccc5n34)CC2)cc1	i
O=c1c2ccccc2n2c(-c3cccc(Br)c3)nnc2n1Cc1ccc(F)cc1	i
CCc1csc(CNc2cc(C3CC(O)C3)nc(N)n2)n1 (stereo not drawn)	i
